The whole screen tested about 420,000 compounds, of which about 50,000 (12%) were called active. Another 26% or so got no clear call; they are omitted. Only a selection was taken, and actives are over-represented in it overall. A number with no mark means an inactive call. The call rests on the fitted dose curve; in most records, active means well fitted inhibition curve with a large enough effect; inconclusive means small, poorly fitted or top-dose-only effect; inactive means flat fitted curve, though single readings scatter.
assay: qHTS for Inhibitors of human tyrosyl-DNA phosphodiesterase 1 (TDP1): qHTS in cells in presence of CPT; details: chicken DT40 Tdp1-/-;hTDP1 cells + 20 nM CPT, ATP luminescence, 48 h; series mostly up to 46.2 µM; activity change, negative = growth inhibition: at the top concentration; further: nearly all actives have a fitted effect of over 55% in size
Procedure, shortened: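 Chicken DT40 Tdp1-/- cells stably complemented with human TDP1 were seeded at 400 cells/well in medium containing 20 nM camptothecin, exposed to pin-transferred compounds, and grown at 37 °C for at least 48 hr. Viability was read as ATP luminescence.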
On the % scale 0 is the no-effect control and ±100 the full control effect; potency means the concentration at half of the fitted maximal effect.

Structure (SMILES) | Potency | activity change, negative = growth inhibition
CCCNC(=O)C1(C)CCN(C(=O)c2cc(F)ccc2C)C1 (stereo unspecified) |  | -11.1%
COc1cc(NC(=O)c2cc(-c3ccc(F)cc3OC(C)C)n[nH]2)cc(OC)c1OC | 14.6 µM (active) | 
COc1ccc(S(=O)(=O)N(C)CC(=O)NCCCN2CCOCC2)cc1Cl |  | 3.43%
Cc1ccc(C(=O)Nc2ccc(C(=O)O)cc2)cc1S(=O)(=O)Nc1ccccc1 |  | 0.932%
COc1ccc(-c2cnc3c(c2)C(=O)N([C@H](C)CO)C[C@@H](C)[C@H](CN(C)Cc2ccccc2)O3)cc1 | 14.6 µM (active) | 
COc1ccc(N2C(=O)CS(=O)(=O)C23C(=O)N(Cc2ccc(C)cc2)c2ccccc23)cc1Cl (stereo unspecified) |  | -25%
CC1(C)C/C(=N/Nc2ccc([N+](=O)[O-])cc2[N+](=O)[O-])C(C)(C)O1 |  | -11.8%
COc1cc(C(=O)N2CCN(S(=O)(=O)c3ccc(C(C)C)cc3)CC2)ccc1OCC(=O)N1CCOCC1 |  | -1.46%
CC(=O)C[C@@H]1OC[C@H](C)N1S(=O)(=O)c1ccc(C)cc1 |  | 25.5%
O=C(CN1CCN(S(=O)(=O)c2cccc(Cl)c2)CC1)N1CCCCC1 |  | -12.1%
CN(Cc1ccccc1)c1ccc(-c2nc(-c3ccccc3)no2)cc1[N+](=O)[O-] |  | -15.3%
O=C(Nc1cccc2ncccc12)c1ccc(-c2ccc(Cl)cc2Cl)o1 | 20.6 µM (active) | 
CC1=CCC2C(=O)N(c3cccc(C(=O)NC(C)c4ccccc4)c3)C(=O)C2C1 (stereo unspecified) |  | 7.83%
CN(C(=O)CSc1nnc(-c2n[nH]c3ccccc23)o1)c1ccccc1 |  | -24.6%
CSc1n[nH]c(=S)n1N |  | -2.16%
O=c1[nH]c2ccc(S(=O)(=O)N3CCCC3)cc2[nH]1 |  | -16.4%
Cc1c(C#N)c(NC(=O)c2ccccc2)n(Cc2ccccc2)c1C |  | -20.1%
CSc1nc2ccccc2c(=O)n1Cc1ccc(F)cc1 |  | -1.98%
Cc1ccc2c(c1)NC(=O)[C@@]1(C)[C@@H](c3ccccc3)[C@H]3COc4ccc(Cl)cc4[C@@H]3N1C2=O | 25.9 µM (active) | 
CCOC(=O)c1c(N)n(-c2cccc(C)c2C)c2nc3ccccc3nc12 |  | 3.51%
O=C(OCC(=O)N1CCc2ccccc21)c1ccc([N+](=O)[O-])cc1 | 20.6 µM (active) | 
Cc1cc(=O)n2nc(N3CCCC(C(=O)NCc4ccc(Cl)cc4)C3)sc2n1 (stereo unspecified) |  | -8.25%
CSCCC(NC(=O)c1ccco1)C(=O)NCCc1ccc(F)cc1 (stereo unspecified) |  | -11.6%
CCN(CC)CCNC(=O)CCCCCn1c(=O)[nH]c2cc(C(=O)OC)ccc2c1=O |  | -21.7%
CCCCOc1ccc(C(=O)NCc2ccncc2)cc1 |  | -27.1%
Cc1cccc(OCCC(=O)OCc2csc(CC(=O)Nc3ccccc3C)n2)c1 |  | -16.9%

Structure (SMILES) | Potency | activity change, negative = growth inhibition
COc1cccc(-c2cc3nc4c(c(N5CCC6(CC5)OCCO6)n3n2)CCCC4)c1 | 23.1 µM (active) | 
Cc1nc2cc(C(F)(F)F)ccc2n1CCNc1nc(-c2cc(Cl)c(N)c(Cl)c2)cs1 | 23.1 µM (active) | 
C[C@H](CO)N1C[C@H](C)[C@@H](CN(C)C(=O)c2cnccn2)Oc2ncc(Br)cc2C1=O |  | -4.57%
O=C(C1CC(=O)N(C2CCCC2)C1)N1CCN(c2cccc(C(F)(F)F)c2)CC1 (stereo unspecified) | 14.6 µM (active) | 
COc1ccc(/C=N/NC(=O)CNC(=O)c2ccc(S(=O)(=O)N3CCCC3)cc2)c(OC)c1 |  | -12.7%
COCCNC(=O)CSc1c(C)cnc2c1c(=O)n(C)c(=O)n2C |  | 6.75%
Cc1ccc(C(=O)CSc2ccccc2C(=O)O)cc1 |  | -2.04%
Cc1ccc(S(=O)(=O)NCC(=O)Nc2ccc3c(c2)OCCO3)cc1 |  | 1.97%
Cc1cc(C(=O)COC(=O)CNC(=O)c2ccc(F)cc2)c(C)n1Cc1ccco1 |  | -1.26%
O=C(CNS(=O)(=O)c1ccccc1)NCC(=O)OCc1ccccc1F |  | -28.2%
C(=Nc1ccc(/C=C/c2ccnc3ccccc23)cc1)c1cc2c3c(c1)CCCN3CCC2 | 11.2 µM (active) | 
Cc1ccc(NC(=O)COC(=O)C2CC2)cc1S(=O)(=O)N1CCOCC1 |  | -2.36%
CCC(=O)Nc1ccc(-c2ccc(N3CCCCC3)nn2)cc1 |  | -27.5%
Cc1cc(NC(=O)c2ccc(F)cc2)ccc1NC(=O)c1ccco1 |  | -1.79%
CCc1cc(=O)oc2cc(C)cc(OCC(=O)N3CCC[C@@H]3C(=O)O)c12 |  | -1.07%
COc1ccccc1NC(=O)/C=C/C(N)=O | 2.06 µM (active) | 
COc1ccc(/C=N/N=C2/C(=O)Nc3ccccc32)cc1O |  | -26.3%
Cc1cccc(NC(=O)c2ccc(S(=O)(=O)N(C)CC3CCCO3)cc2)c1C (stereo unspecified) |  | -4.33%
Cc1ccsc1C(=O)NNC(=O)COc1ccc(Br)cc1 | inactive | 
Cc1c(NC(=O)c2c([N+](=O)[O-])cnn2C)c(=O)n(-c2ccccc2)n1C |  | -1.75%
COc1ccccc1C(=O)NCC(=O)OCC(=O)NNC(=O)c1ccc(Br)cc1 |  | 3.59%
COC(=O)c1cc(=O)n(-c2c(Cl)cc(C(F)(F)F)cc2Cl)[nH]1 |  | 6.68%
COc1cccc(NC(=O)c2cc(S(=O)(=O)N3CCc4ccccc43)cn2C)c1 |  | 1.38%
CCOC(=O)c1ccc(NC(=O)CCS(=O)(=O)c2ccc(C)cc2)cc1 | 18.4 µM (active) | 
C=CCn1c(CCc2ccc(OC(C)C)cc2)n[nH]c1=S |  | -29.5%

Source: PubChem BioAssay AID686979 (National Center for Advancing Translational Sciences (NCATS), 2013)
